Measured values: PubChem BioAssay (NCI)
About 83,000 compounds went through this panel and 20% of them were active in at least one assay; those are over-represented in the sample as a whole.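 Activity criterion: percent growth below 10, measured after cells in 96-well plates were exposed to a single compound concentration for 48 hours.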 Activity calls are given as the source filed them.

What was measured:
Test in all cases: NCI-60 one-dose screen, 48 h (100 = growth as untreated, 0 = no growth, -100 = all killed)
Details in all cases: 10 µM unless noted
SK-MEL-2 melanoma = tested on: SK-MEL-2 melanoma
EKVX NSCLC = tested on: EKVX NSCLC
SN12C renal = tested on: SN12C renal
UO-31 renal = tested on: UO-31 renal
TK-10 renal = tested on: TK-10 renal
ACHN renal = tested on: ACHN renal
CAKI-1 renal = tested on: CAKI-1 renal
A498 renal = tested on: A498 renal
CCRF-CEM leukemia = tested on: CCRF-CEM leukemia
MOLT-4 leukemia = tested on: MOLT-4 leukemia

Row | Compound | growth (SK-MEL-2 melanoma) | growth (EKVX NSCLC) | growth (SN12C renal) | growth (UO-31 renal) | growth (TK-10 renal) | growth (ACHN renal) | growth (CAKI-1 renal) | growth (A498 renal) | growth (CCRF-CEM leukemia) | growth (MOLT-4 leukemia)
1 | CCNC(=O)c1[nH]cc(-c2ccccc2)c1-c1cc(OC)c2c(c1OC)OCO2 | 99.9% (inactive) | 96.9% (inactive) | 98.7% (inactive) | 76% (inactive) | 106% (inactive) | 99.1% (inactive) | 74.7% (inactive) | 77.1% (inactive) | 101% (inactive) | 98.9% (inactive)
2 | CCCCCCCCCCCCCCCCCCOc1ccccc1CC(=O)OCC[N+]1(C)CCCC1 | 65.6% (inactive) | 53.8% (inactive) | 12.7% (inactive) | 62.8% (inactive) | 45.2% (inactive) | 78.9% (inactive) | 30.9% (inactive) | 60.7% (inactive) | 19.8% (inactive) | 18.1% (inactive)
3 | Cn1cc(-c2nc(-c3c[nH]c4ccncc34)cs2)c2ccccc21 | 93.1% (inactive) | 49% (inactive) | 77.5% (inactive) | 57.9% (inactive) | 88.3% (inactive) | 24.7% (inactive) | 19.8% (inactive) | 85.3% (inactive) | 0.202% (active) | 35.7% (inactive)
4 | Brc1c2c(c(Br)c3ccccc13)CCCC2 | 93.8% (inactive) | 97.2% (inactive) | 94.2% (inactive) | 95.2% (inactive) | 99.2% (inactive) | 104% (inactive) | 99.2% (inactive) | 94.6% (inactive) | 96.5% (inactive) | 95.8% (inactive)
5 | COc1ccc2c(c1)[n+]([O-])c(C(=O)/C=C/C=C(\Cl)c1cc(OC)c(OC)c(OC)c1)c(C)[n+]2[O-] | 47.2% (inactive) | 85.6% (inactive) | 78.1% (inactive) | 107% (inactive) | 89.2% (inactive) | 44.7% (inactive) | 79.1% (inactive) | 96.6% (inactive) | 99.8% (inactive) | 96.1% (inactive)
6 | Cc1cc2c(O)c(-c3cc(Cl)ccc3Cl)c3sc(=O)oc3c2cc1C | 74% (inactive) | 94.6% (inactive) | 66.9% (inactive) | 85.3% (inactive) | 113% (inactive) | 79.8% (inactive) | 53.9% (inactive) | 30.1% (inactive) | 53.8% (inactive) | 40.6% (inactive)
7 | Cc1ccc(-c2nc3nc(-c4ccccc4)nc(N4CCNCC4)c3o2)cc1 | -92.7% (active) | -65.5% (active) | -78.3% (active) | -91.8% (active) | -96.5% (active) | -97.2% (active) | -99% (active) | -88.7% (active) | -69.3% (active) | -69.2% (active)
8 | Cc1cccc(N2CCN(CC(O)COc3ccc(Cl)cc3)CC2)c1 (stereo not given) | 89.5% (inactive) | 96.8% (inactive) | 95.2% (inactive) | 85.3% (inactive) | 116% (inactive) | 93.7% (inactive) | 84.5% (inactive) | 115% (inactive) | 97.7% (inactive) | 77.1% (inactive)
9 | C#Cc1cccc(Nc2ncnc3ccc(-c4cnc(N)nc4)cc23)c1 | 19.8% (inactive) | 2.36% (active) | 7.3% (active) | -5.12% (active) | -9.72% (active) | 3.99% (active) | 2.19% (active) | -44.6% (active) | 35.7% (inactive) | 19.6% (inactive)
10 | CN(Cc1ccc(C(F)(F)F)cc1)CC(O)C(=O)Nc1ccc(Cl)cc1 (stereo not given) | -48.1% (active) | 12.6% (inactive) | -67.6% (active) | 12.6% (inactive) | 24.3% (inactive) | -3.15% (active) | -59.6% (active) | -4.42% (active) | -27.4% (active) | -20.9% (active)
11 | CC1(C)CC2=C3C=C[C@@H]4[C@@]5(C)CCC(=O)C(C)(C)[C@@H]5CC[C@@]4(C)[C@]3(C)CC[C@@]2(C(=O)O)CC1=O | 68.3% (inactive) | 63.3% (inactive) | 85.1% (inactive) | 44.4% (inactive) | 61.2% (inactive) | 40.8% (inactive) | 52.3% (inactive) | 42.1% (inactive) | 58% (inactive) | 54.6% (inactive)
12 | C=CCn1c(SCC(=O)Nc2ccc(C(=O)/C=C/c3cc4cc(OC)ccc4nc3Cl)cc2)nnc1-c1ccc(Br)cc1 | 79.2% (inactive) | 87.4% (inactive) | 81.5% (inactive) | 65.3% (inactive) | 93.5% (inactive) | 92.1% (inactive) | 76.1% (inactive) | 89.5% (inactive) | 58.5% (inactive) | 68.5% (inactive)
13 | O=C(Nc1ccc(-c2nc(N3CCOCC3)c3cccn3n2)cc1)Nc1cccnc1 | -4.42% (active) | -13.5% (active) | 6.41% (active) | -9.74% (active) | -17.4% (active) | -5.66% (active) | 8.83% (active) | -35% (active) | 12.6% (inactive) | 5.84% (active)
14 | Fc1ccc(Nc2nc3nonc3nc2Nc2ccc(I)cc2)cc1 | -39.7% (active) | 3.92% (active) | -5.7% (active) | -7.55% (active) | -2.84% (active) | 4.53% (active) | 11.3% (inactive) | -36.1% (active) | 1.66% (active) | -35.7% (active)
15 | COc1ccc(OC)c(-c2c(C#N)c(-c3cccs3)nc3c2c(-c2ccccc2)nn3-c2ccccc2)c1 | 107% (inactive) | 99.7% (inactive) | 99.3% (inactive) | 97.1% (inactive) | 108% (inactive) | 102% (inactive) | 91.9% (inactive) | 103% (inactive) | 99.7% (inactive) | 99.4% (inactive)
16 | O=CC1(C2(C=O)c3ccccc3-c3ccccc32)c2ccccc2-c2ccccc21 | -44.4% (active) | -78.4% (active) | -29.1% (active) | -89.3% (active) | -79.9% (active) | -79% (active) | -78.2% (active) | -84.1% (active) | -5.1% (active) | -47.4% (active)
17 | O=[N+]([O-])/C(=C/C=C/c1ccccc1)c1ccccc1 | 86.5% (inactive) | 92.7% (inactive) | 66.5% (inactive) | -44.4% (active) | 91.1% (inactive) | 10.6% (inactive) | 51.2% (inactive) | 50.4% (inactive) | 36.5% (inactive) | 34.4% (inactive)
18 | CN(C)c1ccc(Nc2cc(-c3cccc(OC(F)(F)F)c3)nc3ccc(N4CCCC4)cc23)cc1 | 106% (inactive) | 89.3% (inactive) | 40.3% (inactive) | 74% (inactive) | 95.4% (inactive) | 97.6% (inactive) | 89.6% (inactive) | 98.3% (inactive) | 3.82% (active) | 2.94% (active)
19 | CCc1n(Cc2ccc3ccccc3c2)cc[n+]1Cc1ccc2ccccc2c1 | -55.2% (active) | 11.9% (inactive) | 6.37% (active) | 80.6% (inactive) | -10.3% (active) | 72.3% (inactive) | 84.5% (inactive) | 21.8% (inactive) | 11.4% (inactive) | 10.6% (inactive)
20 | COc1cc(-c2nc(SCC(C)C)nc(Nc3cccc4ccccc34)c2C#N)cc(OC)c1OC | 107% (inactive) | 98.7% (inactive) | 92.6% (inactive) | 67.9% (inactive) | 128% (inactive) | 98.4% (inactive) | 68.5% (inactive) | 74.3% (inactive) | 75% (inactive) | 64.3% (inactive)
21 | COc1cc(-n2cc(-c3cc(O)c(C/C=C(\C)CCC=C(C)C)c(O)c3)nn2)cc2c1O[C@]1(C)CC[C@@H](O)C(C)(C)[C@H]1C2 | -17.1% (active) | 28% (inactive) | 24.9% (inactive) | -53.8% (active) | 40.2% (inactive) | 16.6% (inactive) | 12% (inactive) | 10.7% (inactive) | 0.511% (active) | -0.403% (active)
22 | COc1cc(-c2cc(-c3cccs3)c(C#N)c(N3CCOCC3)n2)cc(OC)c1OC | 95.6% (inactive) | 88.1% (inactive) | 77.9% (inactive) | 58.9% (inactive) | 92.5% (inactive) | 71.2% (inactive) | 66.5% (inactive) | 66.4% (inactive) | 38.8% (inactive) | 28.3% (inactive)
23 | Cc1ccc(Cl)cc1Nc1nc(C(F)(F)F)ccc1C(=O)N/N=C/c1cccnc1 | -5.85% (active) | 12.7% (inactive) | 36.4% (inactive) | 15% (inactive) | 24.3% (inactive) | 10.2% (inactive) | 14.3% (inactive) | 34% (inactive) | 10.6% (inactive) | 3.8% (active)
24 | O=Cc1ccc([N+](=O)[O-])s1 | 107% (inactive) | 114% (inactive) | 84.1% (inactive) | 89.8% (inactive) | 112% (inactive) | 90.8% (inactive) | 100% (inactive) | 94.5% (inactive) | 88.2% (inactive) | 88.3% (inactive)
25 | CC/C(=C(/c1ccc(Cl)cc1)c1ccc(OCCN2CCCC2)cc1)c1ccc(OC)cc1 | 105% (inactive) | 65.1% (inactive) | 79.5% (inactive) | 59.5% (inactive) | 76.9% (inactive) | 78.6% (inactive) | 82% (inactive) | 108% (inactive) | 40.6% (inactive) | 32% (inactive)
